According to PubChem BioAssay AID485364 (National Center for Advancing Translational Sciences (NCATS), 2010):
Out of some 360,000 compounds screened, about 11,000 (3.1%) were called active. Roughly 4% stayed inconclusive and do not appear here. Calls come from the whole dose curve; as a rule, active = well fitted inhibition curve with a large enough effect; inconclusive = small, poorly fitted or top-dose-only effect; inactive = no such curve, though single readings can be large or run the other way. Many of the other results were omitted from the sample, so actives are more common in it than they were.

Biological target: Schistosoma mansoni thioredoxin glutathione reductase (TGR) (UniProt Q962Y6)
Test: qHTS Assay for the Inhibitors of Schistosoma Mansoni Peroxiredoxins; note: nearly all actives have a fitted effect of over 60% in size
Conditions: purified TGR, DTNB reduction, TNB absorbance 405 nm; series mostly up to 114 µM; activity change, negative = inhibition: at the top concentration
How it was run: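 TGR 20 nM + NADPH 100 uM (dispensed conc.), cpd preinc 15 min RT; start with NADPH (500 uM addition) then DTNB (15 mM addition). Kinetic TNB absorbance, 405 nm filter. Four-parameter Hill fit across titration.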
% is set by controls: 0 for no effect and ±100 for the full control effect; potency is the fitted concentration of half-maximal effect.

Row | Structure (SMILES) | activity change, negative = inhibition | Potency
1 | O=C(NN1C(=O)C2C3C=CC(C4CC34)C2C1=O)c1ccc(Cl)cc1 (stereo not given) | 19.2% (inactive) | –
2 | COc1ccc(S(=O)(=O)N2CCC(C(=O)N3CCCC3)CC2)cc1C | -3.4% (inactive) | –
3 | COc1ccc(N2C(=O)CC(Sc3n[nH]c(-c4ccc(C)cc4)n3)C2=O)cc1 (stereo not given) | – | 0.708 µM (active)
4 | CC(C)c1ccc(C2C(C#N)=C(N)Oc3c2oc(CO)cc3=O)cc1 (stereo not given) | 17.8% (inactive) | –
5 | CCOC(=O)c1c(C)[nH]c(CCC(=O)NCCCN2CCN(c3cc(C)ccc3C)CC2)c1C | -6.6% (inactive) | –
6 | O=C1C(=O)N(CCN2CCOCC2)C(c2ccccn2)/C1=C(/O)c1ccc(Cl)cc1 (stereo not given) | – | 20 µM (active)
7 | Fc1cccc(-n2ncc3c2ncn2nc(-c4ccccc4Cl)nc32)c1 | -1.22% (inactive) | –
8 | Cc1ccc(CC2CC(=O)N(c3cc(C)ccc3C)C2=O)cc1 (stereo not given) | -7.58% (inactive) | –
9 | Cc1ccc(S(=O)(=O)N2CCN(CC(=O)N/N=C/c3ccc(Br)s3)CC2)cc1 | -2.13% (inactive) | –
10 | Fc1ccc(-c2nc(Nc3cccc(Cl)c3)nc3c2COc2ccccc2-3)cc1 | -5.35% (inactive) | –
11 | O=C1NC(=O)N(Cc2ccco2)C(=O)/C1=C\c1ccc(-c2ccc(F)cc2)o1 | – | 11.2 µM (active)
12 | O=[N+]([O-])c1cc(S(=O)(=O)CCCN2CCOCC2)ccc1F | – | 7.08 µM (active)
13 | Oc1ccc(-c2nc3ccc(Cl)cn3c2Nc2ccc3c(c2)OCO3)cc1 | -0.513% (inactive) | –
14 | COc1ccc(OC)c(CNC(=O)CN2C(=O)CCn3nc(-c4cn(C)c5ccccc45)cc32)c1 | -1.65% (inactive) | –
15 | COCCNC(=O)c1ccc2c(c1)N(Cc1cccc(Cl)c1)C(=O)c1ccccc1S2(=O)=O | 6.01% (inactive) | –
16 | COC(=O)c1cccc(N(C(=O)c2ccco2)C(C(=O)NC2CCCC2)c2ccco2)c1 (stereo not given) | – | 44.7 µM (active)
17 | O=C(Nc1ccc2c(c1)OCO2)c1cc(-c2cccc(Cl)c2)on1 | 6.06% (inactive) | –
18 | CC(=O)N1CCN(C(=O)c2cc(-c3ccc(C)o3)nc3ccccc23)CC1 | -8.9% (inactive) | –
19 | O=C(COc1ccccc1F)Nc1ccc(C(=O)OCc2cc(=O)n3nc(C4CC4)sc3n2)cc1 | -0.189% (inactive) | –
20 | O=C(NNC(=O)C1CCC1)c1ccccc1 | 49.6% (inactive) | –
21 | CCCc1cc(-c2nc(-c3ccc(C)cc3)cs2)ccn1 | -0.4% (inactive) | –
22 | O=C1CSC(=S)N1c1ccc(O)cc1 | -0.744% (inactive) | –
23 | CS/C(=C\[N+](=O)[O-])Nc1ccc(C)cc1 | – | 0.316 µM (active)

Row | Structure (SMILES) | activity change, negative = inhibition | Potency
24 | Cc1cc(Cl)ccc1OCC(=O)N(Cc1ccc(N(C)C)cc1)C1CCS(=O)(=O)C1 (stereo not given) | -3.15% (inactive) | –
25 | Cc1n[nH]c(=O)c2c(NC(=O)COC(=O)c3ncc(Cl)c(Cl)c3Cl)oc(C)c12 | – | 15.8 µM (active)
26 | Cc1ccc(CNC(=O)Cn2cnc(S(=O)(=O)N3CCCCC3)c2)o1 | -23.2% (inactive) | –
27 | O=C(CN1C(=O)COc2ccc(Cl)cc21)Nc1ccc(N2CCOCC2)cc1 | -47.8% (inactive) | –
28 | CCc1nc2nc(C)cc(Nc3ccc(F)c(Cl)c3)n2n1 | 1.94% (inactive) | –
29 | O=C(CCCC(=O)N1CCN(c2cccc(Cl)c2)CC1)c1ccccc1 | 14.1% (inactive) | –
30 | COc1ccc(CNC(=O)C2=Cc3cccc(OC)c3OC2)cc1OC | 0.734% (inactive) | –
31 | Cc1nnc(NC(=O)CSc2nc3c([nH]c4ccccc43)c(=O)n2-c2cccc(Cl)c2)s1 | -0.89% (inactive) | –
32 | O=C(N/N=C/c1ccco1)c1csc2c1CCCC2 | – | 44.7 µM (active)
33 | CC(=O)Nc1cccc(NC(=O)CSc2cn(CC(=O)N3CCCC3)c3ccccc23)c1 | -8.82% (inactive) | –
34 | Cc1ccc(CNC(=O)C(=O)c2cn(CC(=O)N3CCOCC3)c3ccccc23)cc1 | -17% (inactive) | –
35 | Cc1ccc2onc(CC(=O)N3CCN(c4ccc(Cl)cc4)CC3)c2c1 | -6.48% (inactive) | –
36 | CN(C)S(=O)(=O)c1ccc(C(=O)N(Cc2cccnc2)c2nc3c(F)cc(F)cc3s2)cc1 | 0.57% (inactive) | –
37 | CCOc1cc(C2C(C(=O)OC)=CN(C3CCCC3)C=C2C(=O)OC)cc(Br)c1O | – | 56.2 µM (active)
38 | COc1ccc(/C=C/C(=O)OCC(=O)Nc2cccc(Oc3ccccc3)c2)c(OC)c1 | 2.08% (inactive) | –
39 | CCN(CCCNC(=O)c1cc2c(=O)n(CC)c3ccccc3c2s1)Cc1ccccc1 | 1.45% (inactive) | –
40 | O=C(Nc1nonc1-c1ccc(Cl)cc1)c1ccco1 | 5.07% (inactive) | –
41 | COc1cccc(N=C2SC(C(=O)Nc3cccc(Cl)c3)CC(=O)N2C)c1 (stereo not given) | -12.8% (inactive) | –
42 | Cc1cccc(-n2c(O)c(/C=N/N3CCOCC3)c(=O)[nH]c2=S)c1 | -0.279% (inactive) | –
43 | O=C(Nc1cccc(-c2nc3ccccc3o2)c1)c1cccc(Br)c1 | 4.35% (inactive) | –
44 | COc1ccc(N2C(=O)C3C(C2=O)C(C(=O)c2ccccc2)N2CCCC32)cc1 (stereo not given) | – | 22.4 µM (active)
45 | COc1ccc(N2C(=O)CC(Nc3ccc(F)cc3)C2=O)c([N+](=O)[O-])c1 (stereo not given) | -14.2% (inactive) | –
